Bioassay records: PubChem, National Center for Advancing Translational Sciences (NCATS)
A selection: hits, their analogues and other compounds. The true share with any hit is near 3.3%.
AmpC inh detg = AmpC beta-lactamase inhibition with detergent present | AID 485294 | 370,000 compounds, 0.041% hits | Potency, µM (doses to about 114 µM), inactives show at the top dose activity change, negative = inhibition, actives largely listed as inhibitors | AmpC hydrolysis of nitrocefin, absorbance 480 nm, 0.01% Triton;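 note: 0% = no-compound wells and -100% = no-enzyme wells; nearly all actives have a fitted effect of over 25% in size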
Target sequence (P00811 whole entry, looked up): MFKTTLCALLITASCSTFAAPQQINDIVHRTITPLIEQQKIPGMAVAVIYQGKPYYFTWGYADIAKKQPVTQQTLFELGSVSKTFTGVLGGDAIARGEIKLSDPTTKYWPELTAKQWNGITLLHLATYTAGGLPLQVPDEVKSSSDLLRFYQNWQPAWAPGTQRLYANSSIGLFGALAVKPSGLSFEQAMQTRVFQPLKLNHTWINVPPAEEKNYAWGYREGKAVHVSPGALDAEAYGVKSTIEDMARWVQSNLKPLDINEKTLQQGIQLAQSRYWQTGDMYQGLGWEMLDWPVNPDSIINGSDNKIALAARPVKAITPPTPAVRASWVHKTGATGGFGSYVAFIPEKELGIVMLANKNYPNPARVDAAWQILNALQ
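AmpC (5.3 nM in the dispensed reagent) in 20 mM phosphate pH 7.0 with 0.01% (detergent screen) or 0.0001% Triton X-100 was preincubated with compounds for 15 min at room temperature. Nitrocefin was then added from an 800 uM solution, and hydrolysis was followed at 480 nm.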
AmpC no deterg = AmpC beta-lactamase inhibition without detergent | P00811 | AmpC nitrocefin hydrolysis, absorbance 480 nm, 0.0001% Triton | Potency, µM (titrated, usually from 57.1 µM), without a hit: at the top dose activity change, negative = inhibition, usual class: inhibitors | 330,000 compounds, 0.52% hits;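 note: plate controls were no compound for no effect and no enzyme for full effect; nearly all actives have a fitted effect of over 20% in size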
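AmpC (5.3 nM in the dispensed reagent) in 20 mM phosphate pH 7.0 with 0.01% (detergent screen) or 0.0001% Triton X-100 was preincubated with compounds for 15 min at room temperature. Nitrocefin was then added from an 800 uM solution, and hydrolysis was followed at 480 nm.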
Sm TGR inh = S. mansoni TGR enzyme inhibition. purified TGR, DTNB reduction, TNB absorbance 405 nm. Potency, µM (titrated, usually from 114 µM), for inactives: at the top dose activity change, negative = inhibition, hits mostly inhibitors. 360,000 compounds, 3% hits; note: nearly all actives have a fitted effect of over 60% in size
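TGR 20 nM + NADPH 100 uM (dispensed conc.), cpd preinc 15 min RT; start with NADPH (500 uM addition) then DTNB (15 mM addition). Kinetic TNB absorbance, 405 nm filter. Four-parameter Hill fit across titration.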
Starred values were filed as active, the others as inactive; ? = inconclusive; · = no result given; ! = not active in a repeat; [ ] = dose if it differs, or a comment. Calls come from the whole dose curve; as a rule, active = well fitted curve in the direction sought with a large enough effect; inconclusive = small, poorly fitted or top-dose-only effect, or another doubt; inactive = no such curve, though single readings can be large; an effect the other way counts as inactive or inconclusive. Unless noted, % is set by controls: 0 for no effect and ±100 for the full control effect; potency is the fitted concentration of half-maximal effect.

SMILES	AmpC inh detg	AmpC no deterg	Sm TGR inh
Cc1ccc(Nc2ccc(N3CCN(C(=O)c4cccc([N+](=O)[O-])c4)CC3)nn2)cc1	1%	·	4%
COc1ccc(C(=O)Nc2cccc(C(=O)OCc3cc(=O)n4nc(C5CC5)sc4n3)c2)cc1	0%	·	-10%
O=C1CC(c2ccccc2)CC(=O)C1Sc1ccc(Cl)cc1 (stereo not drawn)	-15%	?	?
Cc1cc(C)cc(OCC(=O)NCC2(N(C)C)CCCCC2)c1	-3%	·	2%
COc1ccc2c(c1)c(N1CCCC1=O)c(C(=O)Nc1cc(C)c(Cl)cc1OC)n2C	6%	·	5%
CCCCCC1CC(CC(=O)O)C(=O)O1 (stereo not drawn)	?	0%	-31%
COCCCNC(=O)c1ccc(C2SCC(=O)N2Cc2ccco2)cc1 (stereo not drawn)	7%	-11%	?
O=C(Nc1ccc(C(=O)N2CCC(N3CCOCC3)CC2)cc1)c1ccc(Br)o1	0%	-3%	32µM*
O=[N+]([O-])c1ccc(Sc2ncc3ccccn23)nc1	8%	-22%	45µM*
COc1ccccc1NC(=O)CSc1nc2ccccc2c2nc(-c3ccccc3)nn12	10%	·	7%
NC(=O)C1CCN(C(=O)CC2(CC(=O)O)CCCCC2)CC1	-2%	-6%	3%
CCOc1ccc(N=CC2=C(O)CC(c3ccco3)CC2=O)cc1 (stereo not drawn)	-3%	-7%	-12%
O=C1NCCN2CCCC12 (stereo not drawn)	-11%	-30%	25µM*
Cc1cc(N2CCCC2)nc2ccccc12	1%	-11%	·
Cc1ccc(/C=C/C(=O)N2CCN(S(=O)(=O)c3ccc(C)c(C)c3)CC2)o1	-9%	42%	13µM*
CN(C)CC/C=C1/c2ccccc2COc2ccccc21	4%	1%	20µM*
O=C(CN1CCN(S(=O)(=O)c2cc(C(F)(F)F)ccc2Cl)CC1)N1CCc2ccccc2C1	?	179%	40µM*
COc1cc(Cl)c(C)cc1NC(=O)c1cnc2c(-c3cccc(C)c3)c(C)nn2c1C	-6%	·	-7%
CC(=O)NCc1cc(Cl)c2cccnc2c1O	-6%	-6%	-21%
COC(=O)c1ccc(N=Nc2ccccc2)cc1	?	-9%	2%
COCCn1c(SCC(=O)Nc2cccc(F)c2)nc2c(c1=O)SCC2	-4%	-24%	-1%
CCN(CC)C(=O)c1ccc(Oc2ccc([N+](=O)[O-])cc2Cl)cc1	-6%	-2%[2.29 µM]	-18%
Cc1ccc(C2(C)NC(=O)N(CC(=O)c3ccc(Cl)s3)C2=O)cc1 (stereo not drawn)	-9%	28µM*	-7%
CC(C)C[C@@H](CN(C)N=O)N(C[C@H](Cc1ccccc1)N(CCc1ccccc1)N=O)N=O	-5%	23%	40µM*
CC(=C/C(=O)O)/C=C/c1ccco1	?	-9%	7.9µM*
SMILES	AmpC inh detg	AmpC no deterg	Sm TGR inh
CCCCN(C(=O)NC(=O)C1=C(N2CCOCC2)/C(=C/c2ccccc2)CC1)S(C)(=O)=O	-12%	-19%	3%[11.4 µM]
COc1ccc(N2CCC(CNC(=O)Nc3ccc(OC)cc3OC)C2)cc1 (stereo not drawn)	1%	3%	45µM*
Cc1oc(-c2ccc(C(=O)N(C)Cc3ccccc3)cc2)nc1CN1CCc2ccccc21	1%	·	-8%
COc1ccc(-c2noc(-c3ccc(N4CCN(c5ccccc5OC)CC4)c([N+](=O)[O-])c3)n2)cc1	1%	·	0%
COc1ccc(-n2c(CN3CCN(c4ccccc4)CC3)nc3ccc([N+](=O)[O-])cc3c2=O)c(OC)c1	-20%	54%	?
CC1=NNC(=O)C1C(c1ccc(Cl)cc1)C(C#N)C#N (stereo not drawn)	-5%	-17%	11µM*
COCCN(C(=O)Cc1cccs1)C(C(=O)NCc1ccc(OC)cc1)c1ccc(C)cc1 (stereo not drawn)	6%	0.32µM*	-2%
Cc1ccccc1Nc1nc(N)nc(CCl)n1	-1%	-43%	?
Cc1cccc(NC(=O)c2oc3ccc(S(=O)(=O)N4CCC5(CC4)OCCO5)cc3c2C)c1C	0%	·	-27%
CC(C)c1nn2c(=O)cc(COC(=O)c3ccc(NC(=O)C4CCCCC4)cc3)nc2s1	3%	·	0%
COC(=O)c1sccc1S(=O)(=O)N(CC(=O)NCc1ccccc1)c1ccc(C)cc1	13%	·	-13%
CC1CCN(c2cc(N(C)CCO)c([N+](=O)[O-])c3nonc23)CC1	6%	-12%	45µM*
Cc1cccc(NC(=S)NNC(=O)COc2ccc(Cl)cc2Cl)c1	-7%	-25%	-20%
Cc1ccc(NC(=S)Nc2ccc3[nH]c(=O)[nH]c3c2)cc1C	8%	-28%	-29%
CCN(CC)C(=O)c1cc([N+](=O)[O-])cc2c1-c1ccc([N+](=O)[O-])cc1C2=C(C#N)C#N	2%	-33%	4µM*
CC1=C(C(=O)Nc2ccc(Cl)cc2)C(C(C)C)n2nc(SCc3ccc(Cl)cc3)nc2N1 (stereo not drawn)	21%	·	1%
COc1ccc(-c2nc3ccc(NS(=O)(=O)c4ccc(C)cc4)cc3o2)cc1	18%	·	1%
Fc1ccc(CSc2nncn2NCc2ccccc2)cc1	-3%	-4%	1%
CCC(=O)N1CCC2(CC1)Oc1ccc(F)cc1C(=O)C21CC(c2ccccc2)=NO1 (stereo not drawn)	2%	174%	50µM*
CCN(C(=O)C1CCC(CNS(=O)(=O)c2cccc3nsnc23)CC1)c1ccc(C)c(C)c1 (stereo not drawn)	17%	·	13%
CC(C)(C)OC(=O)N[C@@H](Cc1ccccc1)c1nnc(SCC(N)=O)o1	-6%	-7%	9%
O=C1CC(c2ccccc2)CC(O)=C1C=NCCN1CCNCC1 (stereo not drawn)	?	0%	-23%[11.4 µM]
Cc1ccc2c(c1)N(CCCC(=O)NCc1cccc(F)c1)C(=O)CO2	-2%	·	7%
CC1=C(C(=O)OC2CCCC2)C(c2ccccc2Cl)CC(=O)N1 (stereo not drawn)	16%	·	-3%
Cc1nnc2n(C3CCCCC3)c(=O)c3c4c(sc3n12)COC(C)(C)C4	-6%	62%	40µM*
SMILES	AmpC inh detg	AmpC no deterg	Sm TGR inh
Cc1ccc(CSc2ncc(Cl)c(C(=O)NCc3ccccc3)n2)cc1	24%	·	3%
Cc1nnc(SCC2=C(C(=O)O)N3C(=O)C(NC(=O)Cc4ccccc4)C3SC2)s1 (stereo not drawn)	-5%	-32%	13µM*
C/C(CCc1oc2ccc(Br)cc2c1-c1ccc(C)o1)=N/O	-11%	-49%	40µM*
Cc1nnc(NCc2ccccc2)c2c1nnn2Cc1ccccc1Cl	17%	·	-3%
Cc1nc(C/C(=N\Nc2ccccc2)c2ccc(O)cc2O)cs1	-5%	-56%	?
O=C(CNC(=O)c1cccc(Br)c1)N/N=C/c1cccs1	?	-28%	-20%
